Laboratory results: PubChem BioAssay (EPA / NIEHS)
Records with an inconclusive call do not appear. Calls of active or inactive are those of the source. Rule for the calls: active = hit-call score of the fitted dose curve at least 0.9, where 1 is the maximum; inconclusive = response in the unintended direction; inactive = score below 0.9.

The compounds below were run on sulfotransferase (SULT2A), SULT2A1 (gene 6822) (assay: CLD_SULT2A_6hr: CellzDirect (CLD) Gene Expression Assay for sulfotransferase (SULT2A) at 6 hours (AID 2283669);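 note: hits raise transcript level above the DMSO vehicle baseline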).
Description: CLD_6hr is a cell-based, multiplexed-readout assay that uses hepatocyte, a human liver primary cell, with measurements taken at 6 hours after chemical dosing in a 96-well plate.CLD_SULT2A_6hr is one of 16 assay component(s) measured or calculated from the CLD_6hr assay. It is designed to make measurements of mRNA induction, a form of inducible reporter, as detected with chemiluminescence signals by Quantitative Nuclease Protection Assay (qNPA) technology.Data from the assay component CLD_SULT2A_6hr was analyzed at the endpoint, CLD_SULT2A_6hr, in the positive analysis fitting direction relative to DMSO as the negative control and baseline of activity. Using a type of inducible reporter, gain-of-signal activity can be used to understand changes in the reporter gene as they relate to the gene SULT2A1. Furthermore, this assay endpoint can be referred to as a primary readout. To generalize the intended target to other relatable targets, this assay endpoint is annotated to the transferase intended target family, where subfamily is sulfotransferase.
Human hepatocyte cultures were treated daily for two consecutive days with fresh dosing solutions containing appropriate concentrations of the 320 ToxCast chemicals (chemical identities were blinded to CellzDirect and other ToxCast collaborators), vehicle control (0.2% DMSO), and positive control inducers as summarized in Table 1. Due to the large number of treatment groups and chemicals examined, the ToxCast chemicals were divided into two groups (spanning two independent cultures of hepatocytes from separate donor preparations (Hu778: ToxCast plates 1 and 2; Hu776: ToxCast plates 3 and 4). Each preparation of human hepatocyte cultures was treated with respective vehicle control, medium only control, set of six positive controls/reference chemicals for the five hepatic receptor pathways, and a subset of eight of the ToxCast chemicals (indoxacarb, pyrithiobac-sodium, norflurazon, cyhalofop-butyl, methomyl, thiram, acetochlor, and propiconazole). These replicate data, coupled with internal replicates designed within the blinded ToxCast chemical library, provided additional data to evaluate interindividual differences between hepatocyte preparations and their potential impact on chemical profiles.Cell morphology and integrity were evaluated using phase-contrast microscopy as an indicator of hepatocyte cell health (Tyson & Green, 1987). Cultures for each treatment group (i.e., media, vehicle [0.2% DMSO], positive control inducers [multiple concentrations], and the ToxCast chemicals [multiple concentrations]) were observed and cell morphology was assessed relative to vehicle control cultures at each harvest time point (0, 6, 24, or 48 h). […] Images were evaluated at the conclusion of the study to assess changes in cell integrity and account for the effects of chemical exposure on uncharacteristic changes in concentration-dependent gene expression profiles. The results from these determinations of apparent cytotoxicity were annotated (yes/no) alongside the corresponding qNPA data for reference.At the conclusion of each treatment period, hepatocyte cultures (96-well) were washed with 1 volume of HBSS, lysed by addition of 25 ul ArrayPlate lysis buffer (HTG, Tucson, AZ), and 70 ul/well of Denaturation Oil, denatured by incubation at 95C for 10 min, and frozen at approximately -70C until analysis by nuclease protection assay (qNPA) (Roberts et al., 2007). For qNPA analysis, cell lysates were thawed at 50C for approximately 30 min, qNPA probes were added, and samples were incubated at 95C for 10 min to begin the detection process by denaturing the target RNA, dissociating the duplexes and secondary structure hybridization. At the conclusion of the hybridization period, S1 nuclease reagent was added to each sample to digest all nonprotected nucleotides at 50C for 60-90 min. […]

Row | Structure (SMILES) | outcome | AC50
1 | COc1nc(C)nc(NC(=O)NS(=O)(=O)c2ccccc2CCC(F)(F)F)n1 | inactive | –
2 | COP(=S)(OC)Oc1nc(Cl)c(Cl)cc1Cl | inactive | –
3 | N#CC(CCc1ccc(Cl)cc1)(Cn1cncn1)c1ccccc1 (stereo not given) | inactive | –
4 | CCOC(=O)CC(SP(=S)(OC)OC)C(=O)OCC (stereo not given) | inactive | –
5 | COC(=O)C(C)Oc1ccc(Oc2ccc(Cl)cc2Cl)cc1 (stereo not given) | inactive | –
6 | CCOP(=S)(OCC)SCn1c(=O)oc2cc(Cl)ccc21 | inactive | –
7 | CO/C=C(/C(=O)OC)c1ccccc1Oc1cc(Oc2ccccc2C#N)ncn1 | inactive | –
8 | CON(C)C(=O)Nc1ccc(Cl)c(Cl)c1 | inactive | –
9 | COC(=O)N(OC)c1ccccc1COc1ccn(-c2ccc(Cl)cc2)n1 | inactive | –
10 | O=C(O)COc1nc(Cl)c(Cl)cc1Cl | inactive | –
11 | CCOc1cc(Oc2ccc(C(F)(F)F)cc2Cl)ccc1[N+](=O)[O-] | inactive | –
12 | CCCN(CCC)c1c([N+](=O)[O-])cc(S(N)(=O)=O)cc1[N+](=O)[O-] | inactive | –
13 | N#Cc1nn(-c2c(Cl)cc(C(F)(F)F)cc2Cl)c(N)c1S(=O)C(F)(F)F (stereo not given) | inactive | –
14 | Cc1c(F)c(F)c(COC(=O)C2C(/C=C(\Cl)C(F)(F)F)C2(C)C)c(F)c1F (stereo not given) | inactive | –
15 | CCCCNC(=O)OCC#CI | inactive | –
16 | CC(C)Oc1cc(-n2nc(C(C)(C)C)oc2=O)c(Cl)cc1Cl | inactive | –
17 | C=CCC1=C(C)C(OC(=O)C2C(C=C(C)C)C2(C)C)CC1=O (stereo not given) | inactive | –
18 | COc1nc(NC(C)C)nc(NC(C)C)n1 | inactive | –
19 | COP(N)(=O)SC (stereo not given) | inactive | –
20 | CC(C)C1(C)N=C(c2nc3ccccc3cc2C(=O)O)NC1=O (stereo not given) | inactive | –

Row | Structure (SMILES) | outcome | AC50
21 | CNC(=S)S | – | 7.49 µM (active)
22 | CC1COC(Cn2cncn2)(c2ccc(Oc3ccc(Cl)cc3)cc2Cl)O1 (stereo not given) | – | 20 µM (active)
23 | C=CCC1=C(C)[C@@H](OC(=O)[C@@H]2[C@@H](C=C(C)C)C2(C)C)CC1=O | – | 20 µM (active)
24 | N#Cc1cc(Br)c(O)c(Br)c1 | inactive | –
25 | CCc1nn(C)c(C(=O)NCc2ccc(C(C)(C)C)cc2)c1Cl | – | 2.8 µM (active)
26 | CCOC(=O)C(Cl)Cc1cc(-n2nc(C)n(C(F)F)c2=O)c(F)cc1Cl (stereo not given) | inactive | –
27 | CC(C)(C)c1ccc(CSc2cnn(C(C)(C)C)c(=O)c2Cl)cc1 | inactive | –
28 | OC(c1ccc(Cl)cc1)(c1cncnc1)c1ccccc1Cl (stereo not given) | inactive | –
29 | CCCC1COC(Cn2cncn2)(c2ccc(Cl)cc2Cl)O1 (stereo not given) | inactive | –
30 | C#CCOS(=O)OC1CCCCC1Oc1ccc(C(C)(C)C)cc1 (stereo not given) | inactive | –
31 | Cc1cc(Cl)ccc1OCC(=O)O | inactive | –
32 | CCCCC(CC)COC(=O)c1ccccc1C(=O)OCC(CC)CCCC (stereo not given) | inactive | –
33 | Cc1ccc(-c2c(Cl)nc(C#N)n2S(=O)(=O)N(C)C)cc1 | – | 20 µM (active)
34 | COc1cnc(OC)n2nc(NS(=O)(=O)c3c(OCC(F)F)cccc3C(F)(F)F)nc12 | inactive | –
35 | COc1nc(C)nc(NC(=O)NS(=O)(=O)c2ccccc2Cl)n1 | inactive | –
36 | COc1ccc(C(c2ccc(OC)cc2)C(Cl)(Cl)Cl)cc1 | inactive | –
37 | CCNc1nc(Cl)nc(NC(C)C)n1 | inactive | –
38 | CCCCOC(=O)c1ccccc1C(=O)OCCCC | inactive | –
39 | COC(=O)C=C(C)OP(=O)(OC)OC | inactive | –
40 | CC1=C(C(=O)Nc2ccccc2)SCCO1 | inactive | –
